# Legend:
# Assay in all cases: DAPPL (digital affinity profiling via proximity ligation, sequencing); 10 mM Tris-HCl pH 7.5, 50 mM NaCl, 1 mM DTT, 4% glycerol, room temperature, 30 min; GST-TFs on glutathione beads, 16-mer random dsDNA library, 0.1% formaldehyde crosslink after washing; high values mean tight binding
# FLI1 = target: T1, FLI1 (Homo sapiens, UniProt Q01543 1-452); conditions: protein: recombinant; tags: N-terminal GST; dsDNA, one strand shown
# T1 sequence: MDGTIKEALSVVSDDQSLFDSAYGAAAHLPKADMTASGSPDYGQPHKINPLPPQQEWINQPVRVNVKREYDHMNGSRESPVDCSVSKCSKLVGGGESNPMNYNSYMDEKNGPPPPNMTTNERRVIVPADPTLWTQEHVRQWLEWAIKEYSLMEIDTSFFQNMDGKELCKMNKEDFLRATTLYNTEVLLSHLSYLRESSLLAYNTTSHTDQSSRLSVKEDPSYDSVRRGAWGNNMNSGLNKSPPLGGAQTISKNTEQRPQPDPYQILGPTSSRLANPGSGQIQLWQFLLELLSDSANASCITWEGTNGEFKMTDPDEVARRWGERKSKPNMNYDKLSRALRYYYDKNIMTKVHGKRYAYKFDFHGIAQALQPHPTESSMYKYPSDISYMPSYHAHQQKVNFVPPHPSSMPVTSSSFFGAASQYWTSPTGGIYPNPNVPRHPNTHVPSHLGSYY
# Summary of the method: (§1)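 In yeast, human transcription factors were expressed with a GST fusion, then pulled down on glutathione beads and given DNA barcodes. Pooled with a tag-only sample, they were exposed to 200 nmole of a 16-mer random double-stranded DNA library (Tris/NaCl/DTT/glycerol buffer, room temperature, 30 min), washed, crosslinked with 0.1% formaldehyde, proximity-ligated using BsaI/T4 ligase for 1 h at 37 °C, PCR-amplified and read on an Illumina NextSeq500. Each hexamer's frequency of reads for a factor, divided by the matching frequency for the tag-only sample, gives the binding signal.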
# ELK1 = target: T2, ELK1 (Homo sapiens, UniProt P19419 1-428); conditions: protein: recombinant; tags: N-terminal GST; dsDNA, one strand shown
# T2 sequence: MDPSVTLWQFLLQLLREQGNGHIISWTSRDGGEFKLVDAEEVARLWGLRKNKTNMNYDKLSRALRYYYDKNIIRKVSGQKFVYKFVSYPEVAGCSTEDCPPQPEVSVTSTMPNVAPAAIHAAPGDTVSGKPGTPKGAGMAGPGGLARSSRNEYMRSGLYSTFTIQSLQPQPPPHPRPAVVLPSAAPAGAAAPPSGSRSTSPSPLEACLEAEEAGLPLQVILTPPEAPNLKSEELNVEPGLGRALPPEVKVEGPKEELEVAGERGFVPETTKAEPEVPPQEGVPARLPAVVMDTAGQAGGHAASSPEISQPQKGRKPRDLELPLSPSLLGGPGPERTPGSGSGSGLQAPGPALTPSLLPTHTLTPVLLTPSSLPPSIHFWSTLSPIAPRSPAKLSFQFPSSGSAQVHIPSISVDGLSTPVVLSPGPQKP
# Summary of the method: as §1
# GABPA = target: T3, GABPA (Homo sapiens, UniProt Q06546 1-454); conditions: protein: recombinant; tags: N-terminal GST; dsDNA, one strand shown
# T3 sequence: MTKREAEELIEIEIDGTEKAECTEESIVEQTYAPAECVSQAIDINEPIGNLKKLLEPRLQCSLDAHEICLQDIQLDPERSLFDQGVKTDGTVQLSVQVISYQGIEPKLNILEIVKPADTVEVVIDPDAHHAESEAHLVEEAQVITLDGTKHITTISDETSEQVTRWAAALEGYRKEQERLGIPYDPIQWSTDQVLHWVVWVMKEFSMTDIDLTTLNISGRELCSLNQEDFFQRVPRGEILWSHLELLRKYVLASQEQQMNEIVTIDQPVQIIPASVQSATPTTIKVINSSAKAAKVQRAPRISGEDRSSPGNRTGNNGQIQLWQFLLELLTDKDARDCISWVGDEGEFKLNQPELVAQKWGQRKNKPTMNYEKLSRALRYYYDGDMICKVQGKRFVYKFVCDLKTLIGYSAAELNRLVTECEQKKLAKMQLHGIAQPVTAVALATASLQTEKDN
# Summary of the method: as §1
# ERG = target: T4, ERG (Homo sapiens, UniProt P11308 1-479); conditions: protein: recombinant; tags: N-terminal GST; dsDNA, one strand shown
# T4 sequence: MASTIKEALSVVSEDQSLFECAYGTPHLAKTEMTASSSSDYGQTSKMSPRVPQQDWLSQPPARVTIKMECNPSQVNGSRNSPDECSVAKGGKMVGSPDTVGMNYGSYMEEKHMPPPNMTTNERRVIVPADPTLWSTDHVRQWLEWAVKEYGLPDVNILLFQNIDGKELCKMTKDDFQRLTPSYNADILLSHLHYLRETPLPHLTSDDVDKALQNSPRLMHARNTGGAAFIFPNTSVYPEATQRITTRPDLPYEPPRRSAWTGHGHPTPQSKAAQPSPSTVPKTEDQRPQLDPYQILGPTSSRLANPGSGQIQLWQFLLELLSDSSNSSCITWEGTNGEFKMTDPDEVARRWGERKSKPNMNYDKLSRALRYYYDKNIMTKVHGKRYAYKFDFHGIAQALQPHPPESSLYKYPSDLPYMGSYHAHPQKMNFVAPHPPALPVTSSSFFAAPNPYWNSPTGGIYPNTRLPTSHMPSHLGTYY
# Summary of the method: as §1
# ELF1 = ELF1 (Homo sapiens, UniProt P32519 1-619); conditions: protein: recombinant; tags: N-terminal GST; dsDNA, one strand shown
# Sequence of ELF1 (P32519 whole entry): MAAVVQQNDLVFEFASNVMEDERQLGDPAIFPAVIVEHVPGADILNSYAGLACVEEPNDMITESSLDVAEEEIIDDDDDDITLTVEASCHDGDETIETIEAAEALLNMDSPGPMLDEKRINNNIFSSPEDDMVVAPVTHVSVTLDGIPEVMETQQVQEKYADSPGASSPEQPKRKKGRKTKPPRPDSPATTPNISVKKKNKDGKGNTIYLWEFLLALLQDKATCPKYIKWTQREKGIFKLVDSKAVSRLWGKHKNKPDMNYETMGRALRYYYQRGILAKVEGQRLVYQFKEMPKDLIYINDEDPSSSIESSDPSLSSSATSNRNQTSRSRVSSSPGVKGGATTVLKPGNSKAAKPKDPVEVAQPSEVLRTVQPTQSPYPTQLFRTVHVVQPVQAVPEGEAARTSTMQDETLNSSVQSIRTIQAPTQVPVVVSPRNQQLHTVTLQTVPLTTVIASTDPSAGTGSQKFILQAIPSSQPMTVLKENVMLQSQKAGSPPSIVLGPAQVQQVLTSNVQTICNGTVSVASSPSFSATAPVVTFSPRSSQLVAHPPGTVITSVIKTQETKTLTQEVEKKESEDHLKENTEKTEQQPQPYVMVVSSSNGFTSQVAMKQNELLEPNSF
# Summary of the method: as §1
# EHF = target: T5, EHF (Homo sapiens, UniProt Q9NZC4 1-300); conditions: protein: recombinant; tags: N-terminal GST; dsDNA, one strand shown
# T5 sequence: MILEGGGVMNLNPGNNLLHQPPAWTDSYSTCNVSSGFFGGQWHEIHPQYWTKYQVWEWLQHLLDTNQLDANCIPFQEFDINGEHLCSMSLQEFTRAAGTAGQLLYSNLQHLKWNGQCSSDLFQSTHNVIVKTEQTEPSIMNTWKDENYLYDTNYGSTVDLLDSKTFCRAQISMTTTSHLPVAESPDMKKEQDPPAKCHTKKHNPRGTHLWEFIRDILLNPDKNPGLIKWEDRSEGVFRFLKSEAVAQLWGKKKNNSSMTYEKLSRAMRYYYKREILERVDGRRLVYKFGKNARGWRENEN
# Summary of the method: as §1
# SPI1 = SPI1 (Homo sapiens, UniProt P17947 1-270); conditions: protein: recombinant; tags: N-terminal GST; dsDNA, one strand shown
# Summary of the method: as §1
# SPIB = SPIB (Homo sapiens, UniProt Q01892 1-262); conditions: protein: recombinant; tags: N-terminal GST; dsDNA, one strand shown
# Sequence of SPIB (Q01892 whole entry): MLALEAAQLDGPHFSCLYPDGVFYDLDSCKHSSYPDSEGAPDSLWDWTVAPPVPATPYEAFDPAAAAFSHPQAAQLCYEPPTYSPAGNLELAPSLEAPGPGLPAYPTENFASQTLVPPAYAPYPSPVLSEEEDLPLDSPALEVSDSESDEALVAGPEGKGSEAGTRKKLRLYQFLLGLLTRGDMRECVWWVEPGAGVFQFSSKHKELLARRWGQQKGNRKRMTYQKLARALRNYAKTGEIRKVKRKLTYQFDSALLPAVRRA
# Summary of the method: as §1
# ELK3 = target: T6, ELK3 (Homo sapiens, UniProt P41970 1-407); conditions: protein: recombinant; tags: N-terminal GST; dsDNA, one strand shown
# T6 sequence: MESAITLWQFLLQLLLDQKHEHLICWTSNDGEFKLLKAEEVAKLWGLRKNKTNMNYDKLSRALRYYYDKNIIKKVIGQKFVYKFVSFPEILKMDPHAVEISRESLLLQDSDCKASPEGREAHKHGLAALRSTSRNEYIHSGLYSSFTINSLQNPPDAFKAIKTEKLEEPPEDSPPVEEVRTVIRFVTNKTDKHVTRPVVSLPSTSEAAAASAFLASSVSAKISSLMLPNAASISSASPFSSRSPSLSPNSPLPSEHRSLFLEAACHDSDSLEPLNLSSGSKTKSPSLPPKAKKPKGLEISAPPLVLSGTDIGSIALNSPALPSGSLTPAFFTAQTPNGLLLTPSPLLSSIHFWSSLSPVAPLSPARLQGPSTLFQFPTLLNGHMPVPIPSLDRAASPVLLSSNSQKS
# Summary of the method: as §1
# FEV = target: T7, FEV (Homo sapiens, UniProt Q99581 1-238); conditions: protein: recombinant; tags: N-terminal GST; dsDNA, one strand shown
# T7 sequence: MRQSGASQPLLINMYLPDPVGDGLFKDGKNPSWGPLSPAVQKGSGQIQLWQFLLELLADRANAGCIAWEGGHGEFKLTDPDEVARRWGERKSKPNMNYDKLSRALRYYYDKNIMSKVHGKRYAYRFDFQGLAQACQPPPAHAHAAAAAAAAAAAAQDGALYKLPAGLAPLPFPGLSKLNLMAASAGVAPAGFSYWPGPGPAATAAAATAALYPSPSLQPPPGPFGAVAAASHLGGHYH
# Summary of the method: as §1
# ETV5 = ETV5 (Homo sapiens, UniProt P41161 1-510); conditions: protein: recombinant; tags: N-terminal GST; dsDNA, one strand shown
# Sequence of ETV5 (P41161 whole entry): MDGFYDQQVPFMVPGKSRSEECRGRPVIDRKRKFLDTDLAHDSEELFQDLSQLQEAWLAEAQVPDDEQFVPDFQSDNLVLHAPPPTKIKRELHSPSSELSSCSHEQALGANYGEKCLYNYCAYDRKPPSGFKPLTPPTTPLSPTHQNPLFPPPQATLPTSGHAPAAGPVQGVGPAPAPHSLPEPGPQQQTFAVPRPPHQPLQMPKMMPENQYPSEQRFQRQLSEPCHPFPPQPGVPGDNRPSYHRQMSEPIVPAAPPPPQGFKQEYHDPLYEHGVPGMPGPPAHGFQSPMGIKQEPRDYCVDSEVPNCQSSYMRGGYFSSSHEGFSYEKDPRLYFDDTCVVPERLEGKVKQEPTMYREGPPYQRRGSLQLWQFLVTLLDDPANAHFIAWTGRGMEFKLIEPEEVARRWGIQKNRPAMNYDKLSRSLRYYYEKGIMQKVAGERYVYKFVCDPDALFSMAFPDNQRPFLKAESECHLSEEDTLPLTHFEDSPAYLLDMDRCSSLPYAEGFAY
# Summary of the method: as §1
# HSF1 = HSF1 (Homo sapiens, UniProt Q00613 1-529); conditions: protein: recombinant; tags: N-terminal GST; chain copies: 3; dsDNA, one strand shown
# Sequence of HSF1 (Q00613 whole entry): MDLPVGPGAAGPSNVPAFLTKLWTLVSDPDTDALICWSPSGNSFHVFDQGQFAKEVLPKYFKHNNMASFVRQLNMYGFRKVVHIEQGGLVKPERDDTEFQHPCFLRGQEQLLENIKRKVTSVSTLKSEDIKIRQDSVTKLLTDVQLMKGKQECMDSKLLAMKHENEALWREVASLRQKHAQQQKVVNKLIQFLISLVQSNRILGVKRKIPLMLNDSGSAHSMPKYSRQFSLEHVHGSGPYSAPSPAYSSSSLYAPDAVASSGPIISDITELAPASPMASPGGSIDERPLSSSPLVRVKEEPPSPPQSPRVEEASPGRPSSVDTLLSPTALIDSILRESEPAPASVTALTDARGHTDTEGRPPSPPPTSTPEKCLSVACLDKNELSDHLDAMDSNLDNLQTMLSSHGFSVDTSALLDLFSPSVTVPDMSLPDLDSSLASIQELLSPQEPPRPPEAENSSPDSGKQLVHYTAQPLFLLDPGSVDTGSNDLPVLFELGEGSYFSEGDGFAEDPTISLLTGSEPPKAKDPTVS
# Summary of the method: as §1
# SPIC = target: T8, SPIC (Homo sapiens, UniProt Q8N5J4 1-248); conditions: protein: recombinant; tags: N-terminal GST; dsDNA, one strand shown
# T8 sequence: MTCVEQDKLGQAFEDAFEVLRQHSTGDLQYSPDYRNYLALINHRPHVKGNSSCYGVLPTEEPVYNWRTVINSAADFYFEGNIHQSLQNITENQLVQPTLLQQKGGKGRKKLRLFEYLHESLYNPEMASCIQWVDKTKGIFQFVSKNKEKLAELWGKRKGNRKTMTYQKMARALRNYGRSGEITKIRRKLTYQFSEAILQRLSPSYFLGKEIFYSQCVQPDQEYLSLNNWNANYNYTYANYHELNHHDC
# Summary of the method: as §1
# ELF4 = ELF4 (Homo sapiens, UniProt Q99607 1-663); conditions: protein: recombinant; tags: N-terminal GST; dsDNA, one strand shown
# Sequence of ELF4 (Q99607 whole entry): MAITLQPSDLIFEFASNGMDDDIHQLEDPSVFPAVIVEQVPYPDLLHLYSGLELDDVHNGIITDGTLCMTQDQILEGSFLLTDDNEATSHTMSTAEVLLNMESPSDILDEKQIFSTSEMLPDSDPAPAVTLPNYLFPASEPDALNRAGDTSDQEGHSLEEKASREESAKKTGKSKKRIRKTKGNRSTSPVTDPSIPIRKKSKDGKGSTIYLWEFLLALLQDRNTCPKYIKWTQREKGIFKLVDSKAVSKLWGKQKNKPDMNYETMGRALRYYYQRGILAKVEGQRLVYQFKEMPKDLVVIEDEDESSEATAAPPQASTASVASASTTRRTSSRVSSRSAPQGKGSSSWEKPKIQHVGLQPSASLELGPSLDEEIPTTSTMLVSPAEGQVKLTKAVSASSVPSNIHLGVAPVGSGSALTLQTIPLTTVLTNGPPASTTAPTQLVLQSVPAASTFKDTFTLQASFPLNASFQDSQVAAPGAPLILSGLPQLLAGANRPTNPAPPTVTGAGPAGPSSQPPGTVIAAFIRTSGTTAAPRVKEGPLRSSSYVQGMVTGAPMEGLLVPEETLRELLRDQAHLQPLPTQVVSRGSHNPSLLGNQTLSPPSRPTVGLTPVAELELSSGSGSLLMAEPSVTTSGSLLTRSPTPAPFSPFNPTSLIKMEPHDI
# Summary of the method: as §1
# ELK4 = target: T9, ELK4 (Homo sapiens, UniProt P28324-2 1-405); conditions: protein: recombinant; tags: N-terminal GST; dsDNA, one strand shown
# T9 sequence: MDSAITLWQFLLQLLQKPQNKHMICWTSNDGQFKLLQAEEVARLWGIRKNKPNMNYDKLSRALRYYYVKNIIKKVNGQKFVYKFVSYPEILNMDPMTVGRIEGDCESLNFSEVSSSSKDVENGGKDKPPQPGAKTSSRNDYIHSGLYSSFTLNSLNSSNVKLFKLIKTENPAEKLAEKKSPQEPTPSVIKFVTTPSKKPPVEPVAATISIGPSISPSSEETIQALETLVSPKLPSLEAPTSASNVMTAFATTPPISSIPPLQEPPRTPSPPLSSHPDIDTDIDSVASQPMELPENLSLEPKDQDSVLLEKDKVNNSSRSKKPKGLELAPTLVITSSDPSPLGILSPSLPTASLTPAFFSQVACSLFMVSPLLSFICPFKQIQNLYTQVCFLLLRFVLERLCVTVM
# Summary of the method: as §1
# ETV2 = target: T10, ETV2 (Homo sapiens, UniProt O00321 1-342); conditions: protein: recombinant; tags: N-terminal GST; dsDNA, one strand shown
# T10 sequence: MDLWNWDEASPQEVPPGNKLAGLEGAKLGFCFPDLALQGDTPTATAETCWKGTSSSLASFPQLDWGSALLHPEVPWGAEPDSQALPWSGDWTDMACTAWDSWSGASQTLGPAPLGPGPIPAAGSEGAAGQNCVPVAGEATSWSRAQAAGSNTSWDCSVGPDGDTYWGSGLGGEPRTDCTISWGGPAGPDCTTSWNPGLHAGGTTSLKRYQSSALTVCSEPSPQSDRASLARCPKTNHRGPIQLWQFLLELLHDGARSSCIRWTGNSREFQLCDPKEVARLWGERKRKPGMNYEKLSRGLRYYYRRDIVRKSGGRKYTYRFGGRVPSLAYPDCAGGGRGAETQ
# Summary of the method: as §1
# ELF3 = target: T11, ELF3 (Homo sapiens, UniProt P78545 1-371); conditions: protein: recombinant; tags: N-terminal GST; dsDNA, one strand shown
# T11 sequence: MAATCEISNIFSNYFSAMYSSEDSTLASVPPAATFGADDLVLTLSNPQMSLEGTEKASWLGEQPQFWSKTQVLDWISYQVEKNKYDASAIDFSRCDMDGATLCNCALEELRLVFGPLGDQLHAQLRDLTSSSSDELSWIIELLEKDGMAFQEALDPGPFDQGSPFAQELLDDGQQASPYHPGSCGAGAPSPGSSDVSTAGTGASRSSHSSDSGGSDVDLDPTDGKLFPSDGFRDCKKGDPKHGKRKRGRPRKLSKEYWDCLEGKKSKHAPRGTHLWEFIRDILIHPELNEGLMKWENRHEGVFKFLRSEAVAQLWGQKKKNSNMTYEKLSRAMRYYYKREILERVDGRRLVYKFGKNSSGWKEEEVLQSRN
# Summary of the method: as §1
# CRX = CRX (Homo sapiens, UniProt O43186 1-299); conditions: protein: recombinant; tags: N-terminal GST; dsDNA, one strand shown
# Sequence of CRX (O43186 whole entry): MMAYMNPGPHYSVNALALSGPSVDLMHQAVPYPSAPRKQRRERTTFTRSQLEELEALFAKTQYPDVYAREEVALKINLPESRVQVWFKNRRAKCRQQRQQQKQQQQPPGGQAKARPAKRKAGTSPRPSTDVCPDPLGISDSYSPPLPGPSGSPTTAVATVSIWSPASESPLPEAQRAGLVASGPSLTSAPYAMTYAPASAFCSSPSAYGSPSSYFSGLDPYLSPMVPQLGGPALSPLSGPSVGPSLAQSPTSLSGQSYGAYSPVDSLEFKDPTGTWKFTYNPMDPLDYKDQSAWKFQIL
# Summary of the method: as §1
# ETV1 = ETV1 (Homo sapiens, UniProt P50549 1-477); conditions: protein: recombinant; tags: N-terminal GST; dsDNA, one strand shown
# Sequence of ETV1 (P50549 whole entry): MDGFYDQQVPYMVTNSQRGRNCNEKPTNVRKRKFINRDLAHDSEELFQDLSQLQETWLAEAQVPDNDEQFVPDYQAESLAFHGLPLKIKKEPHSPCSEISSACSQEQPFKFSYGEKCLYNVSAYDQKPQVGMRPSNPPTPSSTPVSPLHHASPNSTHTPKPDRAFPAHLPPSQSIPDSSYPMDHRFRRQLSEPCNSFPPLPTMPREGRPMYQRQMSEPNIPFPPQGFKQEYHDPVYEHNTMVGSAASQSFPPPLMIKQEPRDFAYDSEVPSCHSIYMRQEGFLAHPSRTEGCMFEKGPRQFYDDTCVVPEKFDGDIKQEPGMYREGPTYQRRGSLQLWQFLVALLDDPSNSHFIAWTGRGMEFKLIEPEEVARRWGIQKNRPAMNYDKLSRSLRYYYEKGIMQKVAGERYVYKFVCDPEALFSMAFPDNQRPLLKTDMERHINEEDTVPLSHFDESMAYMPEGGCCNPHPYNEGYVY
# Summary of the method: as §1
sequence,measurement,setting,value
CCCGAA,binding signal,FLI1,"1.44 fold enrichment (6-mer frequency, TF over GST control)"
same,binding signal,ELK1,"1.26 fold enrichment (6-mer frequency, TF over GST control)"
same,binding signal,GABPA,"1.51 fold enrichment (6-mer frequency, TF over GST control)"
same,binding signal,ERG,"1.18 fold enrichment (6-mer frequency, TF over GST control)"
same,binding signal,ELF1,"1.39 fold enrichment (6-mer frequency, TF over GST control)"
same,binding signal,EHF,"1.3 fold enrichment (6-mer frequency, TF over GST control)"
same,binding signal,SPI1,"1.36 fold enrichment (6-mer frequency, TF over GST control)"
same,binding signal,SPIB,"1.27 fold enrichment (6-mer frequency, TF over GST control)"
same,binding signal,ELK3,"1.2 fold enrichment (6-mer frequency, TF over GST control)"
same,binding signal,FEV,"1.37 fold enrichment (6-mer frequency, TF over GST control)"
same,binding signal,ETV5,"1.36 fold enrichment (6-mer frequency, TF over GST control)"
same,binding signal,HSF1,"2.56 fold enrichment (6-mer frequency, TF over GST control)"
same,binding signal,SPIC,"1.45 fold enrichment (6-mer frequency, TF over GST control)"
same,binding signal,ELF4,"1.37 fold enrichment (6-mer frequency, TF over GST control)"
same,binding signal,ELK4,"1.34 fold enrichment (6-mer frequency, TF over GST control)"
same,binding signal,ETV2,"1.29 fold enrichment (6-mer frequency, TF over GST control)"
same,binding signal,ELF3,"1.47 fold enrichment (6-mer frequency, TF over GST control)"
same,binding signal,CRX,"1.61 fold enrichment (6-mer frequency, TF over GST control)"
same,binding signal,ETV1,"1.29 fold enrichment (6-mer frequency, TF over GST control)"

# — PMC7862700, “An all-to-all approach to the identification of sequence-specific readers for epigenetic DNA modifications on cytosine”
